Assay outcomes deposited in PubChem BioAssay by National Center for Advancing Translational Sciences (NCATS).
Nrf2 block: Nrf2 qHTS screen for inhibitors; A549 ARE-Fluc reporter, luciferase luminescence, 18-24 h; Potency, µM (top dose mostly 46 µM), for the others: at the top dose activity change, negative = inhibition, usual class: inhibitors; hit rate 2.1% among 360,000; further: on the % scale 0 is the no-effect control and ±100 the full control effect; nearly all actives have a fitted effect of over 60% in size
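A549 ARE_Fluc cells, 5000/well, 5% FBS OPTI-MEM; compounds in dose-response, 18-24 h at 37 °C/5% CO2; CellTiter-Fluor viability read (Ex 405/Em 525), then BugLite luciferase luminescence = Nrf2 activity.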
S2 tox: Viability Counterscreen for Primary qHTS for Inhibitors of ATXN expression; Potency, µM (highest dose often 56.7 µM), hits mostly cytotoxic; S2 cells (HEK-293 line with an ATXN2-luciferase reporter) viability, CellTiter-Fluor protease fluorescence, 24 h; hit rate 0.49% among 400,000; further: nearly all actives have a fitted effect of over 40% in size
TGFb SMAD3 inh: qHTS for Inhibitors of TGF-b; hit rate 1.2% among 410,000; Potency, µM (titrated, usually from 46.1 µM), for the others: top-dose activity, negative = inhibition, hits mostly inhibitors; AID 588855, 2011; HepG2 CAGA-GFP TGF-b/SMAD3 reporter, GFP fluorescence, 18 h; TGF-beta stimulated, 500 pg/mL final; further: on the % scale 0 is the no-effect control and ±100 the full control effect; nearly all actives have a fitted effect of over 65% in size
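HEPG2 CAGA-GFP, 1000 cells/well; 2 h settle, 37 C; cpd via pin tool; TGF-b 500 pg/mL final; 18 h, 37 C; GFP imaging ex488/em500-530; %Activity normalised to -TGF-b and +DMSO controls; CRC fit, curve class.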
HepG2 tox-1: qHTS for Inhibitors of TGF-b: Cytotox Counterscreen; HepG2 CAGA-GFP viability, ATP luminescence, 18 h; Potency, µM (highest dose often 46.1 µM), for inactives: top-dose activity change, negative = cytotoxicity, most hits filed as cytotoxic; hit rate 0.76% among 410,000; AID 588856, 2011
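CellTiter-Glo luminescence gave cytotoxicity after 18 hours at 37 degrees C. The cells were HepG2 CAGA-GFP in 1% FBS DMEM, stimulated with 500 pg/mL TGF-beta after compound addition. %Activity was normalised to no-cell wells (complete cell-killing) and DMSO (no toxicity), and curves were fitted and classified.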
A549 tox: Nrf2 qHTS screen for inhibitors: counterscreen for cytotoxicity | Potency, µM (titrated, usually from 46 µM), for the others: top-dose activity change, negative = cytotoxicity, hits mostly inhibitors | A549 ARE-Fluc cells, CellTiter-Fluor viability, 18-24 h | hit rate 0.16% among 390,000; further: on the % scale 0 is the no-effect control and ±100 the full control effect
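A549 ARE-Fluc cells in 5% FBS OPTI-MEM, 5000 cells/well, rested 2 h then exposed to compounds in concentration-response for 18-24 h at 37 °C. Viability by CellTiter-Fluor fluorescence (Ex 405/Em 525) after 30 min; luciferase luminescence (BugLite, 15 min, RT) read afterwards.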
ATXN2 expr inh: Primary qHTS for Inhibitors of ATXN expression; HEK-293 ATXN2-luciferase reporter, luminescence, 24 h; Potency, µM (doses to about 57 µM), for the others: at the top dose activity change, negative = inhibition, usual class: inhibitors; hit rate 0.72% among 360,000; AID 1745845, 2022; further: on the % scale 0 is the no-effect control and ±100 the full control effect; nearly all actives have a fitted effect of over 55% in size
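ATXN2-luciferase reporter cells (luciferase flanked by upstream and downstream ATXN2 gene portions) were treated 24 h at 37 °C with compounds at up to 57 uM. SteadyGlo luminescence gave expression; GF-AFC fluorescence gave viability.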
TGFb CAGA inh: qHTS for Inhibitors of TGF-b: Confirmation of Cherry Picks | Potency, µM (top dose mostly 46.1 µM), inactives show top-dose activity, negative = inhibition, actives largely listed as inhibitors | hit rate 63% among 1,600 | HepG2 CAGA-GFP TGF-b reporter, GFP fluorescence, 18 h; cells stimulated with TGF-beta, 500 pg/mL | shares compounds with TGFb SMAD3 inh; further: on the % scale 0 is the no-effect control and ±100 the full control effect; nearly all actives have a fitted effect of over 65% in size
HepG2 tox-2: qHTS for Inhibitors of TGF-b: Cytotox Counterscreen for Cherry Picks. shares compounds with TGFb SMAD3 inh. HepG2 CAGA-GFP viability, ATP luminescence, 18 h; cells stimulated with TGF-beta, 500 pg/mL. Potency, µM (series often up to 46.1 µM), without a hit: at the highest dose activity, negative = cytotoxicity, most hits filed as inhibitors. hit rate 27% among 1,600. AID 720535, 2013; further: on the % scale 0 is the no-effect control and ±100 the full control effect; nearly all actives have a fitted effect of over 70% in size
TGFb CCL64 inh: qHTS for Inhibitors of TGF-b: CCL64 Cells Orthogonal Assay for Cherry Picks. Potency, µM (highest dose often 46.1 µM), for inactives: at the highest dose activity, negative = inhibition, most hits filed as inhibitors. shares compounds with TGFb SMAD3 inh. AID 720536, 2013. hit rate 41% among 1,600. CCL64 CAGA-GFP reporter, TGF-b stimulated, GFP fluorescence, 18 h; further: nearly all actives have a fitted effect of over 65% in size
COP TGFb inh: qHTS for Inhibitors of TGF-b: Hit Validation in HepG2 Cells using COP promoter | hit rate 3% among 1,600 | Potency, µM (doses to about 46.1 µM), for the others: top-dose activity, negative = inhibition, hits mostly inhibitors | shares compounds with TGFb SMAD3 inh | HepG2 COP-GFP TGF-b reporter, GFP fluorescence, 18 h; cells stimulated by added recombinant TGF-beta; further: nearly all actives have a fitted effect of over 70% in size
Active calls of the source: *; i = inactive; u = inconclusive; x = no result shown. Compounds with a hit are over-represented: about 3.8% of the library has one in this group of screens. The call rests on the fitted dose curve; in most records, active means well fitted curve in the direction sought with a large enough effect; inconclusive means small, poorly fitted or top-dose-only effect, or another doubt; inactive means no such curve, though single readings can be large; an effect the other way counts as inactive or inconclusive. Potency means the concentration at half of the fitted maximal effect.

SMILES | Nrf2 block | S2 tox | TGFb SMAD3 inh | HepG2 tox-1 | A549 tox | ATXN2 expr inh | TGFb CAGA inh | HepG2 tox-2 | TGFb CCL64 inh | COP TGFb inh
COc1ccc(C2=CC(c3ccc(OC)c(OC)c3)n3nnnc3N2)c(OC)c1 (stereo not given) | -9.2% | x | -3.3% | -11.0% | u | 76.0% | x | x | x | x
Cc1ccc(NC(=O)CCNS(=O)(=O)c2ccc3c(c2)CCC(=O)N3)cc1C | -3.6% | i | 10.2% | -5.6% | -5.7% | 4.2% | x | x | x | x
O=C(C1CC1)N1CCN(c2ccnc3cc(Cl)ccc23)CC1 | u | i | u | -0.1% | -7.9% | -34.4% | x | x | x | x
CCCCNC(=O)c1ccc2nc(-c3cccs3)c(-c3cccs3)nc2c1 | -10.5% | x | -6.9% | -24.4% | -0.5% | x | x | x | x | x
Cc1cccc(N2CCN(C(=O)c3cccc(N4CCCC4=O)c3)C(C)C2)c1 (stereo not given) | -4.6% | i | 17.5% | 10.6% | -10.2% | x | x | x | x | x
O=C(Nc1ccc(N2CCN(C(=O)c3ccccc3)CC2)cc1)c1ccc([N+](=O)[O-])o1 | 11.0% | u | 5.62µM* | 12.6µM* | 0.7% | x | 7.31µM* | 23.1µM* | u | -21.0%
Cc1cccc(OCC(=O)Nc2cc(NC(=O)COc3cccc(C)c3C)cc(C(=O)O)c2)c1C | -10.3% | i | -24.0% | -30.1% | -4.2% | x | x | x | x | x
COc1cccc(-c2cnc3c(NC=O)cc(-c4ccc(OC)cc4OC)cn23)c1 | x | u | 4.47µM* | -22.3% | x | 0.0% | 4.11µM* | -28.3% | 3.26µM* | 15.9%
CC(=O)OCC(=O)[C@@]12OC3(CCCC3)O[C@@H]1C[C@H]1[C@@H]3CCC4=CC(=O)C=C[C@]4(C)[C@@]3(F)[C@@H](O)C[C@@]12C | u | i | 4.7% | 0.6% | -6.2% | -37.7% | x | x | x | x
CCC(NC(=S)NCc1ccc(F)cc1)c1ccc(C(C)C)cc1 (stereo not given) | u | i | u | -39.0% | -10.9% | -36.9% | x | x | x | x
COC(=O)c1c(NC(NC(=O)C(C)(C)C)C(Cl)(Cl)Cl)sc2c1CCC2 (stereo not given) | u | i | 12.6µM* | -1.8% | -3.4% | -5.9% | 9.2µM* | u | u | 52.9%
O=C(CCCCCCC(=O)Nc1ccc([C@H]2O[C@@H](CSc3nc(-c4ccccc4)c(-c4ccccc4)o3)C[C@@H](c3ccc(CO)cc3)O2)cc1)NO | x | x | x | x | x | 66.2% | x | x | x | x
CCc1ccc(CCC(=O)Nc2ncc(Cc3ccccc3Cl)s2)o1 | 6.7% | i | 2µM* | -34.5% | -7.8% | -10.5% | u | -18.7% | -28.2% | -6.0%
CC[C@]12c3[nH]c4ccc(Cl)cc4c3CCN1C(=O)[C@@H](CC(=O)NCc1cccc(C(F)(F)F)c1)C[C@@H]2C(=O)N1CCN(C(=O)c2ccco2)CC1 | u | 28.2µM* | 12.6µM* | 6.3% | u | u | 16.4µM* | u | 10.3µM* | 63.8%
Cc1ccc(CNc2ncnc3ccc(-c4c(C)noc4C)cc23)cc1 | u | x | x | x | -2.0% | x | x | x | x | x
O=C(CSC1=NNC(c2ccccn2)S1)Nc1ccc(C(F)(F)F)cc1 (stereo not given) | u | i | u | -23.4% | -15.1% | u | -20.2% | -22.1% | u | -0.8%
CC(=NNc1nc2ccccc2o1)c1cc2ccccc2cn1 | u | i | 0.316µM* | -52.4% | 10.3µM* | u | u | 18.4µM* | u | 22.4%
COc1cc(CNCCO)cc(Cl)c1OCc1ccccc1Cl | 9.4% | i | 11.2µM* | -21.8% | 0.0% | -6.6% | -94.3% | 16.4µM* | 29.1µM* | 47.2%
Clc1ccc2nc(-c3cccc(Br)c3)c(Cc3ccsc3)n2c1 | x | i | 10µM* | -10.7% | x | 56.9% | u | u | u | 0.3%
CC(=O)Nc1cccc(-c2csc(C(C)(O)c3ccc(F)c(F)c3)n2)c1 (stereo not given) | x | i | -10.2% | -21.2% | x | -15.9% | x | x | x | x
CC1(C(=O)Nc2ccccc2Cc2ccccc2)CCN1Cc1ccccc1Cl (stereo not given) | x | i | 12.6µM* | -14.9% | x | u | 9.2µM* | u | 16.4µM* | 55.9%
CC(=O)Nc1ccc(S(=O)(=O)c2ccnc3cc(Cl)ccc23)cc1 | x | i | 10µM* | -74.6% | x | x | 23.1µM* | u | 20.6µM* | 14.7%
N#Cc1sc2nccc(Nc3ccccc3)c2c1N | u | u | 4.47µM* | -19.2% | -0.8% | -5.8% | 8.2µM* | 10.2% | 9.9% | -2.5%
Cc1ccc(Nc2cc(C)nc(NCc3ccccc3)n2)cc1 | 3.5% | i | u | -111.4% | 3.0% | x | x | x | x | x
CCCC(=O)Nc1cc(-c2nc3cccnc3s2)ccc1C | 105.7% | i | -16.0% | -38.9% | -1.1% | 20.6% | x | x | x | x
CCc1nc2ccc(C(=O)NCc3cccs3)cn2c1N(CC)Cc1cccc(Br)c1 | x | u | 11.2µM* | -27.1% | x | u | 18.4µM* | u | u | 53.5%
